# Laboratory results as given in ChEMBL document CHEMBL2218924, “A broad activity screen in support of a chemogenomic map for kinase signalling research and drug discovery” (Biochem J, 2013).
# Target: Serine/threonine-protein kinase VRK2 (Homo sapiens) (UniProt Q86Y07)
# Details: at 10 µM
# Chain of Serine/threonine-protein kinase VRK2 (Homo sapiens) (Q86Y07 whole entry): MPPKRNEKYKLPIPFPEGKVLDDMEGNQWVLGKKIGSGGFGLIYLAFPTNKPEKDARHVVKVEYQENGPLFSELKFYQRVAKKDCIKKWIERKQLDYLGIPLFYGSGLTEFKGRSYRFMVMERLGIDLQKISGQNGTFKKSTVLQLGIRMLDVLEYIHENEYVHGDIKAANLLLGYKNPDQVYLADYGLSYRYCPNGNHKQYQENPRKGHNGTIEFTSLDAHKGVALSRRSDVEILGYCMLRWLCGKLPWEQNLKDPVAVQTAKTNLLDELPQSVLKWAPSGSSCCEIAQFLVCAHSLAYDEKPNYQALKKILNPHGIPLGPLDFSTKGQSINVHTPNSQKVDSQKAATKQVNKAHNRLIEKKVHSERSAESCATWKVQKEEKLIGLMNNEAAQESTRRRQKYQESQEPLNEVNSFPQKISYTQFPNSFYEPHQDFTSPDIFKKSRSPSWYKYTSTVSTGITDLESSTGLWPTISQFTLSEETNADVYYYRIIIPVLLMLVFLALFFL
row,Compound,residual activity [%]
1,O=Nc1c(-c2c(O)[nH]c3ccccc23)[nH]c2ccccc12,28
2,Cc1cncc2cccc(S(=O)(=O)N3CCCN(C(=O)CN)C[C@H]3C)c12,66
3,COc1cc2ncnc(N3CCN(C(=O)Nc4ccc(Oc5ccccc5)cc4)CC3)c2cc1OC,86
4,N#Cc1cnc2cnc(NCc3cccnc3)cc2c1Nc1ccc(F)c(Cl)c1,93
5,O=C1Nc2ccccc2/C1=C1/Nc2ccccc2/C1=N\OCCC(O)CO (stereo not given),26
6,Oc1c2ccccc2c2c3c(cccc13)N=N2,36
7,COc1cccc(-c2cc(=O)c3ccccc3o2)c1N,96
8,Cc1cccc(-c2[nH]c(C(C)(C)C)nc2-c2ccc3c(c2)OCO3)n1,71
9,CNc1cc2c(Nc3cccc(Br)c3)ncnc2cn1,91
10,O=[N+]([O-])c1ccc(-c2nc(-c3ccc(F)cc3)c(-c3ccncc3)[nH]2)cc1,93
11,O=C(O)c1ccc2c3c1cccc3c(=O)n1c3ccccc3nc21,89
12,Cn1nc2c3c(cccc31)C(=O)c1ccccc1-2,77
13,CO[C@H]1C[C@@H]2CC[C@@H](C)[C@@](O)(O2)C(=O)C(=O)N2CCCC[C@H]2C(=O)O[C@H]([C@H](C)C[C@@H]2CC[C@@H](O)[C@H](OC)C2)CC(=O)[C@H](C)/C=C(\C)[C@@H](O)[C@@H](OC)C(=O)[C@H](C)C[C@H](C)/C=C/C=C/C=C/1C,97
14,COc1cc2ncnc(Nc3ccc(O)c(Br)c3)c2cc1OC,56
15,COc1cc2ncnc(Nc3ccc(NC(=O)c4ccccc4)cc3)c2cc1OC,55
16,O=C(Nc1cccc(Nc2cc(Nc3cccc(C(F)(F)F)c3)ncn2)c1)C1CC1,77
17,O=C1NC(=O)/C(=C/c2ccc3c(c2)OC(F)(F)O3)S1,97
18,O=C1c2ccccc2-[n+]2ccc3c([nH]c4ccccc43)c21,92
19,Ic1cccc(CSc2nnc(-c3ccncc3)o2)c1,79
20,CCN(CC)CCCCN1c2ccccc2Oc2ccc(Cl)cc21,99
21,CO[C@H]1[C@@H](OC)C[C@H](C)[C@@H](OC)C2=CC(=O)C=C(NC(=O)/C(C)=C/C=C/[C@H](OC)[C@@H](OC(N)=O)/C(C)=C/[C@@H]1C)C2=O,96
22,c1ccc(-c2n[nH]c3c2oc2ccccc23)cc1,77
23,N#CC(C#N)=C(N)/C(C#N)=C/c1ccc(O)cc1,94
24,CO[C@@H]1[C@H](N(C)C(=O)c2ccccc2)C[C@H]2O[C@]1(C)n1c3ccccc3c3c4c(c5c6ccccc6n2c5c31)C(=O)NC4,94
25,c1ccc(-c2n[nH]cc2-c2ccnc3ccccc23)nc1,67
26,CC(=O)O/N=C1\C(=C2\C(=O)Nc3cc(Br)ccc32)Nc2ccccc21,97
27,CN(C)CCCn1cc(C2=C(c3c[nH]c4ccccc34)C(=O)NC2=O)c2ccccc21,76
28,Nc1cccc(-c2cc3c(Oc4cccc(O)c4)ncnc3[nH]2)c1,89
29,CC(C)n1cnc2c(NCc3ccccc3)nc(NCCCO)nc21,69
30,CC(C)n1cnc2/c(=N/c3cccc(Cl)c3)nc(NCCO)[nH]c21,19
